Measurements taken from ChEMBL document CHEMBL4513216, “Probing the Open Global Health Chemical Diversity Library for Multistage-Active Starting Points for Next-Generation Antimalarials” (ACS Infect Dis, 2020).
Hit rate of the full screen: of about 69,000 compounds, about 8,600 (12%) showed an effect of 50% or more. This excerpt belongs to a sample that is enriched for strong results.

The molecules below were run on Plasmodium berghei (assay: Screen against P. berghei liver stage (PbLuc), transformed with Luciferase, at 10uM). Conditions: tested at 10 uM.
Assay type: functional, HepG2

Row | Compound | INHIBITION [%]
1 | CCc1onc(C)c1C(=O)N1CCN(c2ncc3c(n2)CCOC3)CC1 | 17.05
2 | CCOCC1c2c(ncn2C)CCN1C(=O)c1cnc(C)cn1 (centres undefined) | 57.5
3 | NS(=O)(=O)c1cc(C(=O)N2CCCCC2)cs1 | 30.7
4 | O=S(=O)(Cc1ccccc1F)NCCCN1CCCCC1 | 36.3
5 | CC(=O)Nc1nc2c(s1)C(C)(C)Nc1ccccc1S2 | 59
6 | CC(C)[C@@H]1CN(c2ncc(F)cn2)C[C@H]1NC(=O)N(C)C | 23.4
7 | CCn1ncc(CN2CCc3nc(-c4cccnc4)nc(O)c3C2)c1C | 29.2
8 | COCC1CN(Cc2cnn(C)c2)Cc2nn(C)cc21 (centres undefined) | 25.2
9 | Cc1cccc(N(CCC(N)=O)C(=O)c2cc(-n3cccn3)ccn2)c1 | 8.92
10 | COC(=O)C(NC(=O)c1cc(F)cc(F)c1)c1cccnc1 (centres undefined) | 55.4
11 | CCC(O)Cn1nc(-c2ccc(C(=O)O)cc2)cc1-c1ccc(F)cc1 (centres undefined) | 38.05
12 | CCOCCCC(=O)N(C)C(c1cccc(F)c1)c1ccccn1 (centres undefined) | -18
13 | CC(C)Oc1ncc(C(=O)N2CCC(NC(=O)C3CC3)CC2)cc1Cl | -13.2
14 | CN(CCOc1cccc(CN)c1)C1CCOCC1 | 0
15 | O=C(c1cnco1)N1CCCC(Cc2nccs2)C1 (centres undefined) | 26.9
16 | CN(C)C(=O)COCC1CN(Cc2ccoc2)Cc2ncn(C)c21 (centres undefined) | 12.5
17 | Cc1ccc(C(=O)N2CC[C@@H]3[C@H]2CCC(=O)N3CC2CC2)o1 | 37.9
18 | COc1ccc(C(=O)NC2CC2)c(OC2CCN(C3CCC3)CC2)c1 | 29.4
19 | CCc1nc2c(s1)C(N(C)C(C)=O)CCC2 (centres undefined) | 6.33
20 | CC(NC(=O)NCc1cccnc1N(C)C)c1ccc(F)cc1 (centres undefined) | -12.1
21 | O=C1CCCCN1CSc1nnnn1-c1ccc(Cl)cc1 | 30.4
22 | Cc1cc(C)c(CNC(=O)NCC2Cc3ccccc3O2)c(=O)[nH]1 (centres undefined) | 73.1
23 | CCCc1cc(CNC2CCN(c3nc(C)cc(C)n3)CC2)on1 | 35.2
24 | CCc1nnc(CNC2CCCN(Cc3noc(C4CC4)n3)C2)o1 (centres undefined) | -16
25 | CC(C)(C)c1cc(=O)n2c(n1)SCC(C(=O)NCc1cccs1)C2 (centres undefined) | 28
26 | CCn1cc(CN2CCC(CNC(C)=O)CC2)cc1C#N | 24.2
27 | CN(C)c1ncccc1CNS(=O)(=O)c1ccccc1F | 34.7

Row | Compound | INHIBITION [%]
28 | CCOc1ccccc1-c1cc(N)[nH]n1 | 16.2
29 | COCC(O)CN1CC(C)(C)CN(C(=O)CCc2ccccc2)CC1=O (centres undefined) | -39.8
30 | COc1c(CNCc2ccc(C(=O)N3CCCC3)cc2)c(C)nn1C | 64.9
31 | Cc1noc(NCc2cn(C)nc2-c2cccnc2)n1 | 41.5
32 | Cc1cc(C)c(CNC(=O)NC(C)c2ccc3c(c2)CCC3)c(=O)[nH]1 (centres undefined) | 48.2
33 | CCc1cnc(C)nc1N1CCN(C(N)=O)CC1 | 46.1
34 | Cc1cccc(COC[C@@H]2CC[C@H]3[C@H](CCN3Cc3ccco3)O2)n1 | 43.5
35 | Cn1cnnc1S(=O)(=O)Cc1cc(Cl)c2c(c1)OCO2 | 68.4
36 | CCOC(=O)N1CCN(c2nc(NC3CC3)c3ccccc3n2)CC1 | 52.3
37 | CCn1cc(CN(C)S(=O)(=O)c2ccc(C)c(C)c2)cn1 | 10.1
38 | O=C(NCCSC1CCCC1)c1cnccn1 | 4.41
39 | Cn1c(CCN2CCN(CCc3ccccc3)CC2)nc2ccccc21 | 49.9
40 | Cc1nc(C)n(CC2CCCN(Cc3cccc(F)c3F)C2)n1 (centres undefined) | 31.2
41 | OCCOc1ccccc1CN1CCCC(O)(CO)C1 (centres undefined) | 66.5
42 | O=C(NCc1nnc2ccccn12)N1CCc2sccc2C1 | -27.6
43 | Cc1cccnc1N1CCN(Cc2cc(O)c3cccc(F)c3n2)CC1 | 18.6
44 | O=C(C1CCOC1)N1CCC2(CC1)COC2 (centres undefined) | 19.8
45 | N#Cc1cccc(CN2Cc3nccn3CC(COCC3CC3)C2)c1 (centres undefined) | -102
46 | O=C1C[C@H]2[C@H](CCN2C(=O)c2cc[nH]n2)N1Cc1cccnc1 | 40.8
47 | Fc1ccc(-c2nnc(CN3CCn4c(nnc4C4CC4)C3)o2)cc1 | 0.0932
48 | COC(=O)[C@@H](Nc1nc(C2CCCC2)nc2c1cnn2C)[C@@H](C)O | 10.9
49 | NC(=O)CN1CCCC1c1csc(Nc2cnccn2)n1 (centres undefined) | 51.5
50 | Cc1ccc(-c2cn[nH]c2C2CCCN(c3cnccn3)C2)cc1 (centres undefined) | 53.7
51 | CNC(=O)c1c(C)cccc1NCc1nnc(C2CC2)o1 | 24.3
52 | Cc1nn(C)c2c(=O)n(Cc3ccc(F)cc3)nnc12 | -10.77
53 | CCc1nc(C)sc1CN1CC[C@@](O)(CCOC)[C@H](C)C1 | 21.8
54 | Cn1cncc1CN1CCC(O)(Cn2nc(-c3cccs3)oc2=O)CC1 | 38.7
